Source: PMC4081100, “A DNA-binding-site landscape and regulatory network analysis for NAC transcription factors in Arabidopsis thaliana”

What was measured:
Experiment in all cases: universal protein binding microarray (PBM); transcription factors of Arabidopsis thaliana; high values mean tight binding
Conditions in all cases: protein: recombinant; tags: GST; chain copies: 2; dsDNA, one strand shown
GST-ANAC092(1-176) = molecular target: T1, GST-ANAC092(1-176) (Arabidopsis thaliana, UniProt Q9FKA0 1-176)
T1 sequence: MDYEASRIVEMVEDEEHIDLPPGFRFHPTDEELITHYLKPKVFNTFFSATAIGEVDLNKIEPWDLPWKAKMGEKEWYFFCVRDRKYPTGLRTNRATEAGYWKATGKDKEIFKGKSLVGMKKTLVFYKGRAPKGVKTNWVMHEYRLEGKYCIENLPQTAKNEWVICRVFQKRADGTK
Procedure, shortened: (§1)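 Protein amounts were determined by A280 or anti-GST western blot after glutathione–Sepharose 4B purification of GST-tagged proteins induced in cells, with zinc acetate included for zinc-finger proteins. Duplicate runs at 200 to 500 nM final were done on custom all-10-mer Agilent 4 × 180K arrays made double-stranded by primer extension. The normalised enrichment score (E-score) over gapped and ungapped 8-mers is the measure of binding.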

GST-NTL6(1-168) = GST-NTL6(1-168) (Arabidopsis thaliana, UniProt Q9SCK6 1-168)
GST-NTL6(1-168), sequence (Q9SCK6 1-168): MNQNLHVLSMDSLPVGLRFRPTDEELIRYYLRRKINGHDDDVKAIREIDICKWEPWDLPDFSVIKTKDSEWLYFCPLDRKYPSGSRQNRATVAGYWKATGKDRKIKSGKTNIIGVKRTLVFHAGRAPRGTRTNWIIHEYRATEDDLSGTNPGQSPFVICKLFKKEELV
Procedure, shortened: as §1

GST-ANAC019 NAC domain = molecular target: T2, GST-ANAC019 NAC domain (Arabidopsis thaliana, UniProt Q9C932 14-162)
T2 sequence: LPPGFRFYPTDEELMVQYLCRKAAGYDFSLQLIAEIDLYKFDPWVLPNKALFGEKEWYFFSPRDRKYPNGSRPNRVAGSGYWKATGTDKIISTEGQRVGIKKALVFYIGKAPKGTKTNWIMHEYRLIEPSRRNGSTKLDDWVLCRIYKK
Procedure, shortened: as §1

GST-ANAC055(1-171) = molecular target: T3, GST-ANAC055(1-171) (Arabidopsis thaliana, UniProt Q9LDY8 1-171)
T3 sequence: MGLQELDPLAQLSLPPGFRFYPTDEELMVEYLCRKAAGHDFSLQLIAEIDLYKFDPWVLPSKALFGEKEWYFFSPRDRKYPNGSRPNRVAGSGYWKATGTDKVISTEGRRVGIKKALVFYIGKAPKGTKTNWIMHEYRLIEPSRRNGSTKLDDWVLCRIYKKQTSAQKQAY
Procedure, shortened: as §1

GST-ATAF1 NAC domain = molecular target: T4, GST-ATAF1 NAC domain (Arabidopsis thaliana, UniProt Q39013 7-158)
T4 sequence: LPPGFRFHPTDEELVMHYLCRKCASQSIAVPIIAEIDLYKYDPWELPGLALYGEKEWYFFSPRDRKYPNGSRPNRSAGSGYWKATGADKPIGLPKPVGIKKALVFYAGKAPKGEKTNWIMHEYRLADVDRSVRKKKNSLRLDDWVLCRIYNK
Procedure, shortened: as §1

[1] = molecular target: T5, GST-ANAC092(1-285) full length (Arabidopsis thaliana, UniProt Q9FKA0 1-285)
T5 sequence: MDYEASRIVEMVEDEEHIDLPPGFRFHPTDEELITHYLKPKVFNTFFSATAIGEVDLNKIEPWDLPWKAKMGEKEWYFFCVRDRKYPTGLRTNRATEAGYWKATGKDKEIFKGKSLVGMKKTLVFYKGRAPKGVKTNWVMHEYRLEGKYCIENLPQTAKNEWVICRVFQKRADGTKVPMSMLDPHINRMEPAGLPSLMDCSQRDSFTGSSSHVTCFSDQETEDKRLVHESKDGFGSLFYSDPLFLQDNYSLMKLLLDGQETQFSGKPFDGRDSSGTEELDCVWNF
Procedure, shortened: as §1

GST-NAP(1-166) = molecular target: T6, GST-NAP(1-166) (Arabidopsis thaliana, UniProt O49255 1-166)
T6 sequence: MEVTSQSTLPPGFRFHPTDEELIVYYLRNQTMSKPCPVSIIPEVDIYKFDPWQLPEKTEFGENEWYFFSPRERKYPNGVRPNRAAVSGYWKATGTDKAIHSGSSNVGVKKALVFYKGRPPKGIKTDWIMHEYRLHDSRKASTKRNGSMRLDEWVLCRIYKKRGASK
Procedure, shortened: as §1

GST-NST2(1-184) = molecular target: T7, GST-NST2(1-184) (Arabidopsis thaliana, UniProt Q9M274 1-184)
T7 sequence: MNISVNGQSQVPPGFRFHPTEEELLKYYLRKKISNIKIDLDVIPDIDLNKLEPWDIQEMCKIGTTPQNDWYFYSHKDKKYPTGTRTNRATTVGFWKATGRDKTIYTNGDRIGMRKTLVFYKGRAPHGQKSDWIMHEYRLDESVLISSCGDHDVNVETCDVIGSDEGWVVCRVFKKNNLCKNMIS
Procedure, shortened: as §1

GST-NTL8 NAC domain = molecular target: T8, GST-NTL8 NAC domain (Arabidopsis thaliana, UniProt Q9XIN7 14-156)
T8 sequence: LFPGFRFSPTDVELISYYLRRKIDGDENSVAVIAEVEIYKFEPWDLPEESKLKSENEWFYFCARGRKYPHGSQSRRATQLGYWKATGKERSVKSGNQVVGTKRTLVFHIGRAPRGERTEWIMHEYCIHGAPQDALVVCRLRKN
Procedure, shortened: as §1

GST-SND1(1-203) = molecular target: T9, GST-SND1(1-203) (Arabidopsis thaliana, UniProt Q9LPI7 1-203)
T9 sequence: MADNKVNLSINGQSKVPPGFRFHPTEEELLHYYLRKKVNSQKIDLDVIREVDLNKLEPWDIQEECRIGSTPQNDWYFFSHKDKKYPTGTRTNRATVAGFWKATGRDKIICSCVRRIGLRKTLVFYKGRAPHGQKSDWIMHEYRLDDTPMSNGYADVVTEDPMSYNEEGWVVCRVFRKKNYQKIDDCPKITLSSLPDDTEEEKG
Procedure, shortened: as §1

GST-VND3 NAC domain = molecular target: T10, GST-VND3 NAC domain (Arabidopsis thaliana, UniProt Q9FH59 12-162)
T10 sequence: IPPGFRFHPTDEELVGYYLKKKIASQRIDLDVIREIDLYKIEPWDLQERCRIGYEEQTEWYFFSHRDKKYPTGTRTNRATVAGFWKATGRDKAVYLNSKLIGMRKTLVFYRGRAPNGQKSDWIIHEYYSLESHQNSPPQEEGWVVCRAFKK
Procedure, shortened: as §1

GST-VND7 NAC domain = molecular target: T11, GST-VND7 NAC domain (Arabidopsis thaliana, UniProt Q9C8W9 9-158)
T11 sequence: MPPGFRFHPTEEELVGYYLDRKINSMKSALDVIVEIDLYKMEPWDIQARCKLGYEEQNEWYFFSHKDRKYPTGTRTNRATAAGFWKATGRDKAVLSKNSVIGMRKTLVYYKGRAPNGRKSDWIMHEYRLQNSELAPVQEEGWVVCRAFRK
Procedure, shortened: as §1

| Sequence | binding signal (GST-ANAC092(1-176)) | binding signal (GST-NTL6(1-168)) | binding signal (GST-ANAC019 NAC domain) | binding signal (GST-ANAC055(1-171)) | binding signal (GST-ATAF1 NAC domain) | binding signal [1] | binding signal (GST-NAP(1-166)) | binding signal (GST-NST2(1-184)) | binding signal (GST-NTL8 NAC domain) | binding signal (GST-SND1(1-203)) | binding signal (GST-VND3 NAC domain) | binding signal (GST-VND7 NAC domain) |
| --- | --- | --- | --- | --- | --- | --- | --- | --- | --- | --- | --- | --- |
| ACGTAAGC | 0.42 E-score | 0.133 E-score | 0.453 E-score | 0.406 E-score | 0.352 E-score | 0.449 E-score | 0.428 E-score | 0.298 E-score | 0.205 E-score | 0.368 E-score | 0.437 E-score | 0.431 E-score |
| CTAGGAAA | 0.146 E-score | 0.188 E-score | 0.18 E-score | 0.214 E-score | 0.167 E-score | 0.0932 E-score |  | 0.187 E-score | 0.425 E-score | 0.145 E-score | 0.219 E-score | 0.13 E-score |
| TTAAGCAA | 0.357 E-score | 0.471 E-score |  | 0.133 E-score | 0.133 E-score | 0.356 E-score |  | 0.334 E-score | 0.252 E-score | 0.473 E-score | 0.198 E-score | 0.227 E-score |
| AGGGTAAG | 0.0785 E-score | 0.245 E-score | 0.0566 E-score |  |  |  | 0.0509 E-score | 0.0565 E-score | 0.429 E-score | 0.111 E-score | 0.0682 E-score | 0.0597 E-score |
| TATCGTAA | 0.2 E-score | 0.146 E-score |  | 0.0984 E-score | 0.188 E-score | 0.337 E-score | 0.0786 E-score | 0.282 E-score |  | 0.418 E-score | 0.143 E-score | 0.236 E-score |
| TACGCTAA | 0.433 E-score | 0.118 E-score |  | 0.0682 E-score | 0.19 E-score | 0.44 E-score |  | 0.331 E-score |  | 0.475 E-score | 0.171 E-score | 0.131 E-score |
| TAAGGAAA | 0.212 E-score | 0.478 E-score |  | 0.109 E-score | 0.157 E-score | 0.252 E-score | 0.0748 E-score | 0.152 E-score | 0.424 E-score | 0.334 E-score | 0.16 E-score | 0.0908 E-score |
| GAGGTAAC | 0.191 E-score | 0.155 E-score | 0.078 E-score |  | 0.0779 E-score | 0.2 E-score |  | 0.078 E-score | 0.437 E-score | 0.236 E-score | 0.0659 E-score | 0.0864 E-score |
| GAAGCAAC | 0.372 E-score | 0.399 E-score |  | 0.142 E-score | 0.103 E-score | 0.417 E-score |  | 0.282 E-score | 0.416 E-score | 0.443 E-score | 0.0788 E-score | 0.228 E-score |
| GCAAGCAA | 0.367 E-score | 0.26 E-score | 0.167 E-score | 0.0669 E-score |  | 0.42 E-score |  | 0.28 E-score | 0.0916 E-score | 0.4 E-score | 0.0906 E-score | 0.216 E-score |
| ATACTTAA | 0.0831 E-score | 0.445 E-score |  | 0.14 E-score | 0.245 E-score | 0.164 E-score | 0.0565 E-score | 0.224 E-score | 0.154 E-score | 0.246 E-score | 0.187 E-score | 0.106 E-score |
